Laboratory results published in the supplement of paper PMC8253809.
“And” between values parts separate entries of the source, which are not always exact repeats. Equal values may be shown once.

Tests used:
Assay in all cases: growth inhibition (% activity, log2 RLU normalised to DMSO / staurosporine); higher = more growth inhibition
Details in all cases: 33 µM
DIPGX29 = system: DIPGX29 (H3.3 K27M diffuse intrinsic pontine glioma line)
Summary of the method: (§1)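 Approved drugs were tested in triplicate at a single final concentration of about 33 μM for 7 days at 37 °C, 5% CO2, on pHGG cell lines and H9-derived neural stem cells. Readout was CellTiter-Glo luminescence, log2-transformed and scaled per plate to % activity between solvent and positive control wells. The median over replicates gives the growth-inhibition value.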

DIPGX37 = system: DIPGX37 (H3.3 K27M diffuse intrinsic pontine glioma line)
Summary of the method: as §1

DIPGX7 = system: DIPGX7 (H3.3 K27M diffuse intrinsic pontine glioma line)
Summary of the method: as §1

DIPGX9 = system: DIPGX9 (diffuse intrinsic pontine glioma line)
Summary of the method: as §1

HGGX39 = system: HGGX39 (paediatric high-grade glioma line)
Summary of the method: as §1

HGGX6 = system: HGGX6 (H3.3 G34R paediatric high-grade glioma line)
Summary of the method: as §1

HNSC = system: HNSC
Summary of the method: as §1

SUDIPGIV = system: SUDIPGIV (diffuse intrinsic pontine glioma line)
Summary of the method: as §1

SUDIPGVI = system: SUDIPGVI (diffuse intrinsic pontine glioma line)
Summary of the method: as §1

SUDIPGXIII = system: SUDIPGXIII (diffuse intrinsic pontine glioma line)
Summary of the method: as §1

SMILES | growth inhibition (DIPGX29) | growth inhibition (DIPGX37) | growth inhibition (DIPGX7) | growth inhibition (DIPGX9) | growth inhibition (HGGX39) | growth inhibition (HGGX6) | growth inhibition (HNSC) | growth inhibition (SUDIPGIV) | growth inhibition (SUDIPGVI) | growth inhibition (SUDIPGXIII)
CNC1CC(N)C(O)C(OC2OC(CO)C(O)C3OC4(OC(C(N)CO)C(O)C(O)C4O)OC23)C1O (stereo not drawn) | 4.68% | 1.71% | 0.134% | 3.12% | -0.261% | 1.68% | 1.11% | 3.64% | 1.16% | -0.132%
C#C[C@]1(O)C=C[C@H]2[C@@H]3CCC4=CC(=O)CC[C@@H]4[C@H]3CC[C@@]21CC | 1.62% | 0.668% | 0.599% | 1.55% | 1.48% | 3.32% | 0.901% | 0.673% | 1.89% | 0.6%
C[C@@H]1O[C@@H](O[C@H]2C[C@@H](O)[C@]3(CO)[C@H]4[C@H](O)C[C@]5(C)[C@@H](C6=CC(=O)OC6)CC[C@]5(O)[C@@H]4CC[C@]3(O)C2)[C@H](O)[C@H](O)[C@H]1O | 41.5% | 21.1% | 60.7% | 26.1% | 54.5% | 51.4% | 59.4% | 60.1% | 37.7% | 45.3%
CC(NC(C)(C)C)C(=O)c1cccc(Cl)c1 (stereo not drawn) | -0.525% | -0.598% | -1.27% | 0.229% | 1.55% | 0.445% | -1.56% | 0.0304% | -0.145% | 0.264%
CC(O)(CS(=O)(=O)c1ccc(F)cc1)C(=O)Nc1ccc(C#N)c(C(F)(F)F)c1 (stereo not drawn) | 0.345% | -1.44% | 1.23% | 0.462% | 1.55% | 0.395% | -0.177% | -0.994% | 2.38% | 1.16%
CCC1=C[C@H]2CN3CCc4c([nH]c5ccccc45)[C@](C(=O)OC)(C2)[C@H]13 | -4.07% | -1.56% | -1.78% | -1.01% | -1.76% | -3.94% | -4.27% | 2.26% | -1.41% | -2.44%
CCC(COC(=O)c1cc(OC)c(OC)c(OC)c1)(c1ccccc1)N(C)C (stereo not drawn) | 7.04% | -5.85% | 26.9% | 2.8% | 7.48% | 5.32% | 52.1% | 23.2% | -0.409% | -13.6%
CC(C)c1c(CN(C)C(C)Cc2ccccc2)n(C)n(-c2ccccc2)c1=O (stereo not drawn) | 2.25% | 0.985% | 2.59% | -0.334% | -0.152% | -0.564% | 48.4% | 1.4% | -1.33% | 2.29%
O=C1CC[C@@]2(O)[C@H]3Cc4ccc(O)c5c4[C@@]2(CCN3CC2CC2)[C@H]1O5 | 1.67% | 1.95% | 2.36% | 2.58% | 3.26% | 2.55% | 3.56% | 1.52% | 3.67% | -0.861%
CCN(C)C(=O)Oc1cccc([C@H](C)N(C)C)c1 | -0.955% | -0.495% | 1.09% | 0.618% | 1.41% | 0.109% | 4.36% | -1.75% | -2.42% | -0.000881%
CC(=O)O[C@H]1C[C@@H]2CC[C@@H]3[C@H](CC[C@@]4(C)[C@H]3C[C@H]([N+]3(C)CCCCC3)[C@@H]4OC(C)=O)[C@@]2(C)C[C@@H]1[N+]1(C)CCCCC1 | -1.09% | 0.743% | -0.188% | 0.99% | -0.431% | 1.2% | -0.41% | -0.385% | 0.196% | –
CC(C)N(CCNC(=O)CN1CCCC1=O)C(C)C | 2.94% | 3.86% | 1.76% | 4.77% | 3.31% | 3.19% | 1.2% | -0.694% | 3.19% | 2.1%
N[C@@H]1C[C@H]1c1ccccc1.N[C@H]1C[C@@H]1c1ccccc1 | 1.4% | 3.63% | 2.09% | -0.549% | 5.28% | 2.4% | 3.66% | 1.14% | 3.88% | 0.0986%
C[C@]12CC[C@H](O)CC1=CC[C@@H]1[C@@H]2CC[C@]2(C)C(=O)CC[C@@H]12 | 2.61% | 1.45% | 2.22% | 1.17% | 3.44% | 4% | 3.63% | 2.37% | 3.47% | 1.67%
CCC1(C)CC(=O)NC(=O)C1 | -3.05% | -2.24% | 4.09% | -2.78% | -4.36% | -4.73% | 7% | -2.82% | -6.09% | -0.846%
Cn1c(CCCC(=O)O)nc2cc(N(CCCl)CCCl)ccc21 | 3.01% | 2.76% | 2.34% | 11.2% | 4.99% | 3.4% | 48.6% | -0.00689% | 1.43% | -0.487%
COc1ccc(OC)c(C(O)C(C)N)c1 (stereo not drawn) | 0.864% | 2.94% | -0.264% | 0.24% | 3.05% | 1.53% | 1.54% | 0.0544% | 3.12% | -0.103%
C=CC[C@]1(O)CC[C@H]2[C@@H]3CCC4=CC(=O)CCC4=C3C=C[C@@]21C | 1.35% | 1.67% | -0.403% | 1.01% | 1.7% | 1.91% | 2.23% | 1.08% | 1.88% | 2.31%
NCC1(CC(=O)O)CCCCC1 | 2.13% and 0.326% | 4.84% and 0.615% | 3.15% and 1.16% | -0.041% and -0.903% | 2.36% and -1.3% | 2.04% and -2.75% | 2.28% and -0.457% | 1.22% and -1.85% | 2.85% and -1.96% | -1.15% and -0.111%
C[C@]12CC[C@H]3[C@@H](CC[C@@]45O[C@@H]4C(O)=C(C#N)C[C@]35C)[C@@H]1CC[C@@H]2O | 0.975% | -2.98% | 3.34% | -0.94% | 3.74% | 0.2% | -3.23% | -0.766% | -0.488% | -1.34%

SMILES | growth inhibition (DIPGX29) | growth inhibition (DIPGX37) | growth inhibition (DIPGX7) | growth inhibition (DIPGX9) | growth inhibition (HGGX39) | growth inhibition (HGGX6) | growth inhibition (HNSC) | growth inhibition (SUDIPGIV) | growth inhibition (SUDIPGVI) | growth inhibition (SUDIPGXIII)
CC[C@@]1(O)C(=O)OCc2c1cc1n(c2=O)Cc2cc3ccccc3nc2-1 | 11.8% | -1.33% | 11.4% | 14.7% | 39.5% | 13.4% | 65.8% | 46.6% | 2.42% | 2.77%
O=P1(N(CCCl)CCCl)NCCCO1 (stereo not drawn) | -1.28% | -0.973% | -2.34% | -0.609% | -1.32% | -0.517% | -1.67% | -2.17% | -1.97% | -0.0596%
CNCC(=O)c1ccc(O)c(O)c1 | -1.95% | 2.52% | -0.724% | -0.688% | 0.248% | -0.714% | -1.87% | 0.154% | -1.65% | 3.12%
COc1ccc(C(CN(C)C)C2(O)CCCCC2)cc1 (stereo not drawn) | 1.29% | 1.34% | 1.7% | 0.288% | 0.682% | -0.233% | 1.61% | 0.0945% | -1.13% | -0.0836%
COC(=O)C1=CCCN(C)C1 | 2.02% | 4.11% | 0.892% | 1.35% | 1.54% | 1.61% | 1.06% | 0.353% | 3.57% | 1.1%
N.N.[Cl][Pt][Cl] | -1.13% | 0.384% | 0.191% | 0.402% | -0.146% | -3.02% | -5.11% | -3% | -1.15% | 1.82%
C[C@]12CCC(=O)C=C1C=C[C@@H]1[C@@H]2CC[C@@]2(C)[C@H]1CC[C@@]2(O)CCC(=O)O | 0.155% | -0.641% | 2.17% | 1.05% | 0.878% | -0.966% | 37.3% | -0.186% | -0.451% | -0.386%
C=CCN.ClCC1CO1 (stereo not drawn) | 0.23% | -1.75% | 1.62% | 1.51% | 2.03% | -0.039% | 0.544% | 0.558% | 1.49% | 0.672%
c1ccc2c(c1)sc1ccccc12 | -2.47% | -0.0217% | -2.61% | -1.01% | -2.68% | -1.23% | -4.08% | -1.98% | -1.87% | 1.54%
Cc1cc(C(C#N)c2ccc(Cl)cc2)c(Cl)cc1NC(=O)c1cc(I)cc(I)c1O (stereo not drawn) | -4.52% | -1.84% | -0.384% | -2.01% | -0.728% | -4.74% | 4.96% | -0.00583% | -3.36% | 3.29%
CCC1(c2cccc(O)c2)CCCCN(C)C1 (stereo not drawn) | 0.813% | 0.766% | -0.204% | 0.246% | -0.148% | -2.47% | 18.5% | -0.915% | -3.26% | -1.39%
OC(c1ccccc1)(c1ccccc1)C1CCNCC1 | 0.581% | -0.7% | -0.982% | -0.0248% | -0.475% | 0.616% | -1.42% | -1.01% | 0.144% | 1.52%
Nc1nc(N)nc(NC2CC2)n1 | 0.786% | 3.68% | 1.03% | 0.525% | 0.614% | -0.225% | 1.21% | 1.07% | 2.19% | 0.454%
O=C(O[C@H]1C[C@H]2CC[C@@H](C1)[N+]21CCCC1)C(O)(c1ccccc1)c1ccccc1 | -4.33% | -1.91% | -0.848% | -3.62% | -4.77% | -4.81% | 20.6% | -1.98% | -6.45% | -0.149%
Cc1cccc(C)c1NC1=NCCCS1 | -3.36% | -1.28% | -0.135% | -0.817% | -0.494% | 0.819% | -4.34% | 2.42% | -4.55% | 0.0734%
COc1ccc(C(=O)N2CCCC2=O)cc1 | 0.75% | 0.424% | 2.24% | 0.251% | -0.804% | -0.258% | 0.808% | -2.06% | -5.15% | -1.15%
C[C@@H]1CC[C@H]2[C@@H](C)C(=O)O[C@@H]3O[C@@]4(C)CC[C@@H]1[C@]32OO4 | 3.47% | -0.962% | 4.12% | 4.81% | 4.98% | 4.39% | 14.5% | 12.8% | -4.44% | 20.5%
CN1C2CC(O)CC1C1OC12 (stereo not drawn) | -2.42% | -0.452% | -1.33% | 0.803% | -1.67% | -0.472% | -2.89% | -1.37% | -0.226% | –
CCCN1C[C@H](CSC)C[C@@H]2c3cccc4[nH]cc(c34)C[C@H]21 | -0.00648% | -1.76% | -0.373% | -0.427% | 1.29% | 2.2% | -2.99% | 0.236% | 0.348% | -3.14%
